These results are taken from paper PMC12136788.

B1: chr10:91630394:91630495:-|CDS|ENSG00000119938|unk|total|mutant (ssRNA)
RNA: GGGAGUUCUACAGUCCGACGAUCCUUGGACCUUAAUGAUAUCUCCUCUGCCUUAAAACACCACGAGGAGAAAAACUUGAUUUCCGAUUUCCCUCAGCCUUCAACCGAUUACUUAAGUUUCCGGAGCCACUUUCAGAAGAACUUCAACAGAGGAUUGAGCAUCA
B2: chr11:20048915:20049016:+|CDS|ENSG00000166833|unk|total|mutant (ssRNA)
RNA: GGGAGUUCUACAGUCCGACGAUCGAGCAGUGGGAGCAGCAGUCCUCUCUACAGCAAGAAUGUGGACCUCAACCAGUCUCCGCCCGCCUCCAGCCCCAGCUCAGCCCACUCGGCCCCUUCCAACAGCCUCACCUGGGGCACCAACAACAGAGGAUUGAGCAUCA
B3: chr1:178479239:178479534:-|three_prime_utr|ENSG00000188585|control|control|control (ssRNA)
RNA: GGGAGUUCUACAGUCCGACGAUCCAGUUUCUGUUUCAUGCAAUCUUCUCUGGAUUUUGAGUAAAUUUUAAUUUUUUAAUCCCUAGUAGAACAAGAUUAGGAAGAACUCGACAUGUGCCAAAAAGCACAGACCUACAACUAACACAACAGAGGAUUGAGCAUCA
B4: chr1:214641902:214642005:+|CDS|ENSG00000117724|unk|total|mutant (ssRNA)
RNA: GGGAGUUCUACAGUCCGACGAUCAGAAAUCAAUGUAAUUUUAAACCUCAGAUGGAUCUUGAAGUUAAAGAAAUUUCUCCCGACCGUUAUAAUGCGCAGUUGGUGCAAUCCGAAGCUAUGCUAAGAAAUAAGGAAUUAAAACUUCAACAGAGGAUUGAGCAUCA
B5: chr20:31664451:31666086:-|three_prime_utr|ENSG00000171552|control|control|control (ssRNA)
RNA: GGGAGUUCUACAGUCCGACGAUCAUGCAGCCCAUGCCCACCUGCCCAUCACAGGGUUGGGCCCAGAUCUGGUCCCUUGCAGCUAGUUUUCUAGAAUUUAUCACACUUCUGUGAGACCCCCACACCUCAGUUCCCUUGGCCUCACAACAGAGGAUUGAGCAUCA
B6: chr10:100209595:100209696:-|CDS|ENSG00000213341|unk|FALSE|unique (ssRNA)
RNA: GGGAGUUCUACAGUCCGACGAUCACUUCUUUCAGAGACAGGAAUUUCUCUGGAUCCUCGGAAACCAGCCUCUCAAUGUGUUCUAGAUGGAGUUGUAAGAAAAUUAAUUAUAAUAUCCCUAGAGUAUGUGAAAUCUAGAGGGAUCAACAGAGGAUUGAGCAUCA
B7: chr6:98868534:98874277:-|three_prime_utr|ENSG00000112234|control|control|control (ssRNA)
RNA: GGGAGUUCUACAGUCCGACGAUCAUUAAAAUUAAUGUGCUUUGUUGGGGUUUAAUUUUGGGAUUGGUUUUGGGUUUUGUUUUUAGUUGUUUUAAUGGUAAGAAUUAAGACAUUUGUAGAUUUUAAAGAAAAAUAUGAAAUUGUCAACAGAGGAUUGAGCAUCA
B8: chr5:132541444:132541810:-|three_prime_utr|ENSG00000113525|control|control|control (ssRNA)
RNA: GGGAGUUCUACAGUCCGACGAUCAAAUUGAUAUACUUUUUUCUUAUUUAACUUAACAUUCUGUAAAAUGUCUGUUAACUUAAUAGUAUUUAUGAAAUGGUUAAGAAUUUGGUAAAUUAGUAUUUAUUUAAUGUUAUGUUGUGUCAACAGAGGAUUGAGCAUCA
B9: chr12:81257974:81259660:-|three_prime_utr|ENSG00000139220|control|control|control (ssRNA)
RNA: GGGAGUUCUACAGUCCGACGAUCAUGACUUAUUAAAAGCUGAAAAAUGUGAUUUUUGGGGGGAGUCAGAUAUUACAUUUGAUUAGUUUACUACAAAUUGUAAUAAAAUGCUUAAGUCAUUUGAAUAAUAAACAUCAUCUACAUCAACAGAGGAUUGAGCAUCA
B10: chr8:80637648:80637749:-|3pUTR|ENSG00000164684|unk|FALSE|unique (ssRNA)
RNA: GGGAGUUCUACAGUCCGACGAUCUGCGCUUAGCUGCAAAGUGCCUGUCAGCAGCUCCAGGCACCAACAAGGUGCCCUUUUAUUAGACAAUUCCUGCCCGAACAUAACCAUAUUGCAGAUGAAAAUUUUCAAUAGAGAAUGACACAACAGAGGAUUGAGCAUCA
B11: chr16:11872726:11872856:-|3pUTR|ENSG00000103342|msi1_unk|FALSE|overlapping (ssRNA)
RNA: GGGAGUUCUACAGUCCGACGAUCACAUAAUUGCCUACAAUAAUGAAAACCUACAGGAAUUUUUUUAUUUUUCAUUUUCCCCUUAGGCAUAUUUAGUAUUUUUCCCCCAGGCAGAUCAUUCUGAGUGUGCGAGUGUGUGUGCACCAACAGAGGAUUGAGCAUCA
B12: chr8:116643852:116643953:-|3pUTR|ENSG00000147677|unk|FALSE|unique (ssRNA)
RNA: GGGAGUUCUACAGUCCGACGAUCUGUUGUGAAUGAGGAAUUAGGAAUUAGGAGAAUGGUAGUACAUUGGGAAAAACAUAUUUUAGUAAUUUUUAUAUUUUAAAGAUAAUCACAGAUUUUGCUGUUUGUGCAUCACCAAAAUCACAACAGAGGAUUGAGCAUCA
B13: chr9:83661418:83661519:-|3pUTR|ENSG00000135018|msi1|FALSE|unique (ssRNA)
RNA: GGGAGUUCUACAGUCCGACGAUCUAUAGUUGGGUGACCAGAUUUUGUCCUGCAUCUGUCCAGUUUAUUUGCUUUUUAAACAUUAGCCUAUGGUAGUAAUUUAUGUAGAAUAAAAGCAUUAAAAAGAAGCAAAUCAUUUGCACUCAACAGAGGAUUGAGCAUCA
B14: chr1:56708525:56708626:+|3pUTR|ENSG00000162409|unk|FALSE|unique (ssRNA)
RNA: GGGAGUUCUACAGUCCGACGAUCACCUUUCUCAAAUUCUUUUUGCCUCUAUUUAUUUUUGCAUUUCACCAACAGUGAUAAAAUAGUUAAAUGAAACAAAGCAAAGUAUCAACAGUCCCUUAAAUGAGAAUCCUUAUCUUUGAUCAACAGAGGAUUGAGCAUCA
B15: chr8:116643852:116643953:-|3pUTR|ENSG00000147677|unk|total|mutant (ssRNA)
RNA: B12 RNA with U41C, A42C, U48C, A49C, U59C, A60C, U83C, A84C

Positions count from the first letter of the chain named. Whole data set: some 5,800 sequences, median “enrichment r” near 0.68, cut for the highest 2% near 11. This excerpt belongs to a sample that is enriched for the highest values.

The assay has as its target T1, UNK ZnF1-6 (called full-length) (human, UniProt Q9C0B0 30-357).
T1 sequence: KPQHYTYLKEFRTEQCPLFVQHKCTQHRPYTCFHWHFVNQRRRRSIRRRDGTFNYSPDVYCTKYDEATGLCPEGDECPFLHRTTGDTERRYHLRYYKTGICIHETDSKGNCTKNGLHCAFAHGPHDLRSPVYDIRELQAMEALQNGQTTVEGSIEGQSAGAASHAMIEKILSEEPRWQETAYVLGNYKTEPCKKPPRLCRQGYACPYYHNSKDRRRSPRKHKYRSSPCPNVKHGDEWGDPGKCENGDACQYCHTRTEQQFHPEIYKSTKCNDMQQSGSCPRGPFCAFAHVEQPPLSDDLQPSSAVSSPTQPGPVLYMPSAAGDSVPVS
In words: nsRBNS (natural sequence RNA bind-n-seq); RBNS binding buffer (assumed for nsRBNS): 25 mM Tris pH 7.5, 150 mM KCl, 3 mM MgCl2, 0.01% Triton X-100, 500 ug/ml BSA, 20 U/ml SUPERase-In, 4 C; UNK is unkempt and MSI1 is Musashi-1; names of the RNAs are library labels; protein concentration not given here; high values mean tight binding.
Molecule B1 yielded a binding signal of 0.273 enrichment R.

As for B2, the binding signal is 0.913 enrichment R.

Consider B3, for which the binding signal is 0.449 enrichment R.

For the molecule B4, the binding signal was found to be 0.401 enrichment R.

Molecule B5 had a binding signal of 1.85 enrichment R.

In the case of B6, the binding signal worked out at 0.651 enrichment R.

Consider B7, for which the binding signal was 12.9 enrichment R.

For B8, the binding signal turned out to be 7.43 enrichment R.

In the case of B9, the binding signal came out at 0.956 enrichment R.

Take B10: the binding signal was 0.967 enrichment R.

B11 displayed a binding signal of 11.3 enrichment R.

The molecule B12 gave a binding signal of 22.5 enrichment R.

B13 returned a binding signal of 7.97 enrichment R.

The molecule B14 showed a binding signal of 0.947 enrichment R.

Turning to B15, the binding signal stood at 0.568 enrichment R.
